Data as given in the supplement of paper PMC6555819.

What was measured:
Test in all cases: PBM binding z-score (relative to random genomic background probes); higher = stronger binding; sequences stand for … in GC…GCGATTGACAGCGTAGAATGAAGG
[1] = tested on: FXR:RXRa (NR concentration 270 nM, RXRa partner concentration 90 nM)
How it was run: (§1)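 Scanned fluorescence from custom Agilent 4×180K protein-binding microarrays was regression-normalized. Binding z-scores use random background probes as reference. Ligand-free nuclear receptor dimers were incubated on the arrays for 1 h and detected with antibodies against each partner (one per run).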

[2] = tested on: LXRa homodimer (NR concentration 270 nM)
How it was run: as §1

[3] = tested on: LXRb homodimer (NR concentration 270 nM)
How it was run: as §1

[4] = tested on: PPARg:RXRa (NR concentration 180 nM, RXRa partner concentration 90 nM)
How it was run: as §1

[5] = tested on: PPARg:RXRa 270nM:90nM, anti-RXR (NR concentration 270 nM, RXRa partner concentration 90 nM)
How it was run: as §1

[6] = tested on: PPARg:RXRa 30nM:10nM, anti-RXR (NR concentration 30 nM, RXRa partner concentration 10 nM)
How it was run: as §1

[7] = tested on: PPARg:RXRa 90nM:30nM, anti-RXR (NR concentration 90 nM, RXRa partner concentration 30 nM)
How it was run: as §1

[8] = tested on: PPARg:RXRa DBDmut IVT, anti-RXR (DBD mutation: RXRa K156A/R161A, NR concentration 270 nM, RXRa partner concentration 90 nM)
How it was run: as §1

[9] = tested on: LXRa:RXRa (NR concentration 270 nM, RXRa partner concentration 90 nM)
How it was run: as §1

[10] = tested on: PPARa:RXRa (NR concentration 270 nM, RXRa partner concentration 90 nM)
How it was run: as §1

Row | Sequence | PBM binding z-score [1] | PBM binding z-score [2] | PBM binding z-score [3] | PBM binding z-score [4] | PBM binding z-score [5] | PBM binding z-score [6] | PBM binding z-score [7] | PBM binding z-score [8] | PBM binding z-score [9] | PBM binding z-score [10]
1 | AGTCAAAGTTCATCTAGGTAACATAAGATATGCT | 6.39 | 5.61 | 2.08 | 6.9 | 6.54 | 3.85 | 5.76 | 1.1 | – | –
2 | AGTCAAAGTTGAGGACGAGGTAACGTAAAGCACG | 0.359 | -0.388 | -0.483 | 1.44 | 1.74 | 0.562 | 0.984 | -0.189 | – | –
3 | GCATATAGGTAATACAAGGTCAAAGTCCGATTGT | 3.47 | 9.94 | 1.42 | 2.69 | 3.32 | 1.39 | 2.9 | 4.1 | – | –
4 | TATACAAGGTCAAAGGCCAGAGTACGAATGTCGA | 7.51 | 6.08 | 4.21 | 8.52 | 7.39 | 5.48 | 7.66 | 2.91 | – | –
5 | ATATGTAGGTTACCTGGGGTCATTCAGACTAGGC | 4.89 | 10.8 | 2.55 | 7.13 | 6.14 | 3.84 | 5.9 | 7.37 | – | –
6 | AGAATGAGGTTAAACGTAGATCAGGGAAGAAAGT | 4.05 | -0.194 | 0.141 | 4 | 4.04 | 1.87 | 3.12 | 6.01 | – | –
7 | CGTCAAACTTCAACTAAGGTAACGTAAAGCACGC | 0.562 | 0.473 | 0.584 | 0.587 | 0.064 | 0.351 | 0.111 | 0.0564 | – | –
8 | CGAACTAGGTCATTGACAGGACAATGAATAGTAA | 4.51 | 0.605 | -0.0587 | 7.97 | 6.6 | 3.9 | 5.84 | 8.11 | – | –
9 | ACTCGGAGGACAAAGGTCAGGGCTACGCCAGTGA | 4.61 | 1.43 | -0.0403 | 9.17 | 7.08 | 5.85 | 7.6 | 0.813 | – | –
10 | TACCCTAGGTCATTCAGGGGCCAGTATAGAAAGC | 4.73 | 8.12 | 4.99 | 2.52 | 2.63 | 0.859 | 2.15 | 1.8 | – | –
11 | GCTTACGGGTCCAAGGTTATAGCATGAATAGAAT | 0.369 | -0.143 | -0.0563 | 1.97 | 2.86 | 1.43 | 2.47 | 0.18 | – | –
12 | ATATGTAGTTTATCGGGTCATTCAGTTTGCGCAT | 2.53 | 3.41 | 0.952 | 1.86 | 2.34 | 0.761 | 1.64 | 2.99 | – | –
13 | GGAACGAGGTCAAGTTGATAGCAGAGTTTGATGG | – | 2.03 | 2.13 | 7.7 | 6.96 | 4.31 | 6.52 | 6.19 | 6.21 | 6.38
